The panel holds about 83,000 compounds, 20% with a hit somewhere; the sample as a whole holds those more often.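 Each cell line was grown in a 96-well plate and treated with one concentration of compound for 48 hours. Values below 10 were considered active.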 A number with no mark means an inactive call. Active and inactive are the calls of the source.

These results are taken from PubChem BioAssay (NCI).

The test system of the test is SN12C renal. The test is described as follows: NCI-60 one-dose screen, 48 h (100 = growth as untreated, 0 = no growth, -100 = all killed). As to conditions: 10 µM unless noted. The method, then: Growth inhibition of the SN12C human tumor cell line is measured as a screen for anti-cancer activity. Cells are grown in 96 well plates and exposed to the test compound for 48 hours. Compounds are tested at a single concentration, which is 10^-5 M for most compounds. The reported endpoint is percent growth (GI% or GIPRCNT), where numbers from 0 - 100% represent growth inhibition, and numbers from -100% - 0 represent cell death. For example, a value of 40 represents 60% growth inhibition. A value of 0 means no net growth occurred over the course of the experiment. A value of -40 indicates 40% of cells at the beginning of the experiment died by the end of the experiment. A value of -100 means all cells are dead at the end of the experiment.
NCI-60 Human Tumor Cell Lines Screen was performed using the standard one-dose NCI protocol, which is described in more detail at https://dtp.cancer.gov/discovery_development/nci-60/default.htm.
Compounds with GIPRCNT values below 10 were considered active. Activity score was based on GIPRCNT using the following formula: […]
Score is 0 for GIPRCNT values of 100 or above, 50 for GIPRCNT values of 0, and 100 for GIPRCNT values of -100.
With `COc1cc(OC)c2c(c1Cl)O[C@]1(C2=O)C(OCc2ccccc2)=CC(=O)C[C@H]1C`, the growth is 13.3%.

For `COc1cc(/C=C/C(=O)CC(=O)/C=C/c2ccc(OC(=O)CCNC34CC5CC(CC(C5)C3)C4)c(OC)c2)ccc1OC(=O)CCNC12CC3CC(CC(C3)C1)C2`, the growth was 23.8%.

Turning to `CCN(CC)CCSc1ncnc2c1cnn2-c1ccc(S(N)(=O)=O)cc1`, the growth is 89.5%.

On to `COCCCNS(=O)(=O)c1ncnc2nc[nH]c12`, for which the growth is 114%.

Take `Cc1ccc(S(=O)(=O)NCCN2c3nc4ccccc4cc3Sc3cc4ccccc4nc32)cc1`: the growth was 66%.

Turning to `CCOC(=O)C(Br)=P(c1ccccc1)(c1ccccc1)c1ccccc1`, the growth was 101%.

In the case of `O=C(/C=C/c1cccc(Nc2ccnc3cc(Cl)ccc23)c1)c1ccc(Cl)cc1`, the growth is 37.6%.

For `COc1cccc2c1C(=O)c1c(O)c3c(c(O)c1C2=O)C[C@@](O)(C(C)=O)C[C@@H]3O[C@H]1C[C@H](N)[C@H](O)[C@H](C)O1`, the growth was 4.49% (active).

Take `CCCCc1ccc(C(N)=O)nc1`: the growth was 98.7%.

Take `Cc1sc2nc(N3CCCCC3)[nH]c(=O)c2c1C`: the growth was 99.2%.

In the case of `COC(=O)N/N=C/c1coc2ccc(Cl)cc2c1=O`, the growth was 88.1%.

As for `c1ccc(-c2oc(-c3ccccc3)c3ccccc23)cc1`, the growth is 104%.

As to `CC(=O)N1N=C(c2ccc(Nc3ccnc4cc(Cl)ccc34)cc2)CC1c1ccc(Cl)cc1` (stereo not given), the growth was 61.9%.

For `Cc1cc(Br)c(C)cc1Br`, the growth is 108%.

For the molecule `COCCOCCOCCOCCOc1ccc2c(c1)C(=O)c1nc3ncccc3c(=O)n1-2`, the growth was -93% (active).

As to `O=C(Nc1nn2c(-c3cc(C(F)(F)F)cc(C(F)(F)F)c3)nnc2s1)C1CCCC1`, the growth was 11.6%.

For the molecule `Cc1sc2nc(NCCc3cccs3)[nH]c(=O)c2c1C`, the growth is 87.7%.

As to `COc1ccc(/C=C/C(=O)c2cccc(NS(C)(=O)=O)c2)cc1`, the growth is 82.8%.

Regarding `O=C1C(=O)/C(=C/c2ccccc2)CCCCCC/C1=C/c1ccccc1`, the growth was 79.8%.

With `CCN(CC)CCCCCCCNc1c2ccc(Cl)cc2nc2ccc(OC)cc12`, the growth is 0.458% (active).

`CN(C)CCCN=c1cc2c(=O)n(CCCN(C)C)c(=O)c3c(NCCCN(C)C)cc4c(O)n(CCCN(C)C)c(=O)c1c4c3-2`: the growth is 9.31% (active).

In the case of `O=C(NN1C(=O)c2cc(C(=O)O)c(C(=O)O)cc2C1=O)c1ccncc1`, the growth is 93.9%.

As for `N/C(=N\c1nc2ccccc2s1)NC(=O)Nc1ccccc1Cl`, the growth is 42.2%.

For the molecule `COc1ccc(-n2cnc3cc(C(=O)N4CCCCC4)ccc32)cc1`, the growth was 95%.

Take `O=C(N/N=C/c1cccc([N+](=O)[O-])c1)c1ccc(Br)o1`: the growth was 142%.

Turning to `CC(C)N(Cc1ccccc1)c1c(Cl)ssc1=O`, the growth is 99.7%.

Regarding `O=C(COc1ccc(/C=C2\Cc3ccccc3C2=O)cc1)c1ccc(Cl)cc1`, the growth was 98.9%.

For the molecule `COc1ccc(-c2nnc3c4[nH]cnc4ncn23)c(OC)c1`, the growth is 55.3%.

As to `O=C(CSc1ncc(-c2ccccc2)n1-c1ccccc1)Nc1ccc(-c2nc3ccccc3s2)cc1`, the growth is 71.2%.

For `C/C(=C\CCc1ccoc1)CC/C=C(\C)CCCC1COC(=O)C1` (stereo not given), the growth was 94.8%.

`Nc1nc(SCc2cccnc2)c2ncn(C3OC(CO)C(O)C3O)c2n1` (stereo not given): the growth was 89.2%.

Regarding `COc1cccc(-c2nc3cc(NC(=O)c4ccc(Cl)c(C#N)c4)ccc3o2)c1`, the growth was 40.2%.

In the case of `COC(=O)[C@H](CCCCNC(=O)OCc1ccccc1)NC(=O)[C@@H](NC(=O)Nc1cc(C(F)(F)F)cc(C(F)(F)F)c1)C(C)C`, the growth was -88.3% [100 µM] (active).

With `CCSc1nc(-c2ccc(F)cc2)c(C#N)c(=O)[nH]1`, the growth is 96.2%.

`COc1cnc2c(c1)C(=O)c1c-2n(CCCN2CCNCC2)c(=O)c2cc(F)ccc12`: the growth was 7.67% (active).

On to `Fc1ccc(-c2nn3c(-c4cc(C(F)(F)F)cc(C(F)(F)F)c4)nnc3s2)cc1`, for which the growth was 46.7%.

Take `NS(=O)(=O)c1ccc(N2CC(c3nc4ccccc4[nH]3)CC2=O)cc1` (stereo not given): the growth was 97.3%.

Regarding `Cc1ccc(-c2csc(N)n2)cc1`, the growth is 96%.

For the molecule `N#Cc1c(-c2ccccc2)cc(-c2ccccc2)n(CCC(=O)O)c1=O`, the growth is 69.1%.

As to `Cc1ccc(C2=Nc3c(ccc4c(C)c(C)c(=O)oc34)OC2)cc1`, the growth is 98.7%.
